For assay [1], the target named is T1, Aspartate--tRNA(Asp/Asn) ligase (Mycobacterium tuberculosis (strain ATCC 25618 / H37Rv)) (UniProt P9WFW3). Further: in the data most compounds retested in dose-response had high values.
T1 sequence (whole entry): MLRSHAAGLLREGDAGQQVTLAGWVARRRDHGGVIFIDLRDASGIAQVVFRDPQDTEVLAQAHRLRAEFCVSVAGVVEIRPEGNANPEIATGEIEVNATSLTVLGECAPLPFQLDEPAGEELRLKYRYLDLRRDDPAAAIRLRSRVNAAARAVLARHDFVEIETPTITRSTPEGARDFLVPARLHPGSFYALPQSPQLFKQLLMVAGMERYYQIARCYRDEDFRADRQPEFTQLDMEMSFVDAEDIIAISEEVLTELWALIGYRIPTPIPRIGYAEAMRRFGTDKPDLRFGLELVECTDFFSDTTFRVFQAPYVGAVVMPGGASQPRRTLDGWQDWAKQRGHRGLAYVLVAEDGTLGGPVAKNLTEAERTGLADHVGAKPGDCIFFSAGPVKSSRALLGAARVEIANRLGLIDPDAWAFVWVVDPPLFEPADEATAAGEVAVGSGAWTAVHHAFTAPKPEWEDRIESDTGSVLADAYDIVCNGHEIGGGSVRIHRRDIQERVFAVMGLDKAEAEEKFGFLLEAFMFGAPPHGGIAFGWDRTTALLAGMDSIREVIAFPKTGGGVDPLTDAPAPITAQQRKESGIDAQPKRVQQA
The assay is described as follows: Assay for Asp RNA synthetase-1 from Mycobacterium tuberculosis. Type of assay: functional. More on the design: scale not given: direction of the effect not stated beside the values. The following applies: 30 µM.

For assay [2], the target named is Shiga toxin 2 (Escherichia coli O157:H7) (UniProt P09385+P09386). The assay is described as follows: E. coli 0.157:H7 Shiga Toxin SOP - stx2 screening assay. Type of assay: functional. More on the design: scale not given: direction of the effect not stated beside the values. To be noted: 30 µM.

Turning to `CCNc1nc2c(s1)C(=O)CN(C(=O)NCCc1ccccc1)C2`, the Percent Effect was 2.72% in assay [1] and -10.6% in assay [2].
Consider `O=S(=O)(Cc1ccccc1)N1CCCn2cnc(CN3CCCC3)c2C1`, for which the values for the Percent Effect in assay [1] and in assay [2] were 16% and -5.12%, respectively.
For the molecule `COc1ccc(CN2CCC3(CC2)CCN(c2ncccn2)CC3)cc1`, the Percent Effect in assay [1] is 2.89%; in assay [2], -0.95%.
For `CC(C)(C)c1nnc(CN2CCCC(Cn3cncn3)C2)o1` (centres undefined) the same measures were 0.322% and 13%.
The matching figures for `CCn1nc2c(cc1=O)CN(Cc1nc(CCOC)no1)CC2`: 2.21% and -7.6%.
In the case of `Cc1nc(-c2ccccc2)n(CC(=O)NCC(C)C)n1`, the Percent Effect is -3.61% in assay [1] and 22% in assay [2].
The matching figures for `COc1cccc(CNC(=O)C(c2cccc(F)c2)N2CCOCC2)c1` (centres undefined): 1.86% and -6.55%.
For `Cc1cc2n(n1)CC(CNC1CCN(c3ccc(F)cc3)CC1)CN2` (centres undefined) the same measures were 4.19% and -37.2%.
Take `CC(C)c1nn(C)c(N(C)C)c1CNCCC(=O)NC1CCCC1`: the Percent Effect in assay [1] was -3.2%; in assay [2] it was -5.9%.
The matching figures for `O=c1nc(SCc2ccncc2)c2c(n1CCO)CCCC2`: -6.81% and -5.81%.
The matching figures for `Cn1cc(CN(Cc2ccccc2)CC(O)c2cccs2)cn1` (centres undefined): 0.353% and 9.88%.
For `Cc1cccc(-c2[nH]ncc2CNCC2CCN(CC(C)O)CC2)c1` (centres undefined) the same measures were 4.15% and 20.1%.
`CCNC(=O)N1CCCCC1CCNS(C)(=O)=O` (centres undefined): the values for the Percent Effect in assay [1] and in assay [2] were -3.62% and 4.69%, respectively.
The matching figures for `CCCn1nc2c(cc1=O)CN(CCCS(N)(=O)=O)CC2`: 18.8% and 7.35%.
The matching figures for `Cc1nn(C)c(N2CCOCC2)c1CNC1CCN(C(C)(C)C)CC1`: -0.171% and 1.07%.
Regarding `O=C(NCc1nn(-c2ccccc2)c2c1CCC2)NC1CC1`, the values for the Percent Effect in assay [1] and in assay [2] were 1.63% and 9.96%, respectively.
As for `COC(=O)c1ccc2ccn(CC3CCCO3)c(=O)c2c1` (centres undefined), the Percent Effect in assay [1] worked out at 7.1%; in assay [2], 6.53%.
In the case of `Cc1cc(C)n(C2CN(CC(=O)NC3CCOCC3)C2)n1`, the Percent Effect in assay [1] is -1.88%; in assay [2], -2.98%.
The matching figures for `CC(C)c1nc(C2CCCN2C(=O)c2ccc(N(C)C)nn2)no1` (centres undefined): 5.45% and 18.3%.
Turning to `O=C(NC[C@]12COC[C@H]1CN(C1CCOCC1)C2)c1ccco1`, the Percent Effect in assay [1] was 1.57%; in assay [2], -3.12%.
The matching figures for `c1cnn(-c2ccc(CN3CCOC(Cn4cncn4)C3)cc2)c1` (centres undefined): 4.05% and 9.62%.
The matching figures for `Fc1cccc(N2C[C@H]3CCN(c4cccnc4)C[C@H]3C2)c1`: 6.15% and -16.5%.
For `CC(C)N(C)Cc1cn2c(n1)CN(Cc1ccsc1)CC2`, the Percent Effect in assay [1] was 1.89%; in assay [2], -40.8%.
For `CC(C)N(C)Cc1nnc2n1CCCN(C(=O)c1ccco1)C2` the same measures were 1.27% and -12.8%.
The matching figures for `CCC(=O)NCCc1cc(N2CCN(C(C)=O)CC2)nc(C2CC2)n1`: -0.432% and -2.36%.
For `CC(C)(C)c1nc(CN2CCC(c3nc4cc(Cl)ccc4o3)CC2)no1` the same measures were -2.4% and -14.9%.
As to `CNC(=O)CCCNCc1c(C)nn(C)c1N(C)C`, the Percent Effect in assay [1] is 2.12%; in assay [2] it was -15.3%.
The matching figures for `CCOc1ccc(Cl)cc1C1CCCN1` (centres undefined): 3.74% and 5.67%.
For `O=C(c1cc(COc2ccc3c(c2)OCO3)[nH]n1)N1CCCC1` the same measures were 0.912% and -23.7%.
The matching figures for `COc1cccc(NC(=O)N(CCO)Cc2ccsc2)c1`: -1.36% and -14.3%.
Regarding `CCNc1cc2c(nn1)CCN(C(=O)CC1CCCCC1)C2`, the Percent Effect in assay [1] is -7.97%; in assay [2], -4.17%.
The matching figures for `COc1cccc(OCC2CCCN(C(C)=O)C2)c1` (centres undefined): 3.99% and -11%.
The matching figures for `O=C(NC[C@]1(O)CN(Cc2ccccc2F)C[C@H]1O)c1ccccn1`: 7.9% and 19.5%.
The matching figures for `CC(=O)c1cc(CC(=O)NCc2ccc(F)cc2)cs1`: 1.48% and -11.3%.
Consider `Cc1cc(CC(=O)NCc2ccnc(OCC(F)(F)F)c2)no1`, for which the Percent Effect is -6.06% in assay [1] and 21% in assay [2].
The matching figures for `Cc1cc(N2CCN(Cc3nccn3C)CC2)cc(C)n1`: 2.09% and -75.9%.
For `Cc1cnn(CC2CCCCN2Cc2nc(N)c3ccccc3n2)c1` (centres undefined) the same measures were -5.71% and -7.68%.
Consider `Cc1ccc(CN(CCCn2ccnc2)Cc2c[nH]cn2)s1`, for which the Percent Effect is -4.18% in assay [1] and -13.7% in assay [2].
The matching figures for `O=C(c1cncc(Br)c1)N1CCC(O)(Cn2ccc3ccncc32)CC1`: 3.38% and -12.7%.
For `Cc1noc(C)c1CN(C)C(=O)NC1CCN(C2CC2)CC1` the same measures were -2.46% and -7.45%.
With `O=C(Nc1ccnc(OC2CCOC2)c1)c1cc(F)ccc1F` (centres undefined), the Percent Effect was -4.18% in assay [1] and -63.1% in assay [2].
For `O=C(NCCOc1ncc(Cl)cc1Cl)c1ccncc1F` the same measures were -3.03% and 1.2%.
For `Cc1noc(C)c1CNC(=O)N1CCC(CO)CC1` the same measures were 2.21% and -4.58%.
For `N#Cc1ncn(CCC(=O)Nc2ccc(Cl)cc2F)n1` the same measures were 10.4% and -41%.
Consider `CNc1cc2c(nn1)CCN(C(=O)C1CCCc3ccccc31)C2` (centres undefined), for which the Percent Effect in assay [1] came out at 0.0571%; in assay [2], 4.77%.
With `c1cnc(N2CCC3(CCN(CC4CC4)CC3)CC2)nc1`, the results for the Percent Effect in assay [1] and in assay [2] were 0.564% and 6.17%, respectively.
For `Fc1cccc(N2CCCC3(CN(Cc4ccncc4)CCO3)C2)c1` (centres undefined) the same measures were 5.63% and -4.22%.
For `O=C1C(NCc2nnc3n2CCCC3)CCN1CC(F)(F)F` (centres undefined) the same measures were -0.389% and 1.91%.
As to `COCCN1C(=O)CCC12CCN(C(=O)CC1CC1)CC2`, the Percent Effect in assay [1] turned out to be 2.75%; in assay [2] it was 0.89%.
With `Cc1cc(C)c(OCC(=O)NS(=O)(=O)c2cccnc2)c(C)c1`, the Percent Effect in assay [1] is -4.5%; in assay [2], -1.8%.
For `CCOCCN1CCN(Cc2nnc(C3CC3)o2)CC1CC` (centres undefined) the same measures were 1.06% and -12.2%.
The matching figures for `Cc1cc(C(=O)NCc2ccccn2)no1`: -4.62% and -0.424%.
